The source of these data is paper PMC7862700, “An all-to-all approach to the identification of sequence-specific readers for epigenetic DNA modifications on cytosine”.

Common to all, as to assay: DAPPL (digital affinity profiling via proximity ligation, sequencing); 10 mM Tris-HCl pH 7.5, 50 mM NaCl, 1 mM DTT, 4% glycerol, room temperature, 30 min; GST-TFs on glutathione beads, 16-mer random dsDNA library, 0.1% formaldehyde crosslink after washing; high values mean tight binding
For one test, the target named is T1, FLI1 (Homo sapiens, UniProt Q01543 1-452).
T1 sequence: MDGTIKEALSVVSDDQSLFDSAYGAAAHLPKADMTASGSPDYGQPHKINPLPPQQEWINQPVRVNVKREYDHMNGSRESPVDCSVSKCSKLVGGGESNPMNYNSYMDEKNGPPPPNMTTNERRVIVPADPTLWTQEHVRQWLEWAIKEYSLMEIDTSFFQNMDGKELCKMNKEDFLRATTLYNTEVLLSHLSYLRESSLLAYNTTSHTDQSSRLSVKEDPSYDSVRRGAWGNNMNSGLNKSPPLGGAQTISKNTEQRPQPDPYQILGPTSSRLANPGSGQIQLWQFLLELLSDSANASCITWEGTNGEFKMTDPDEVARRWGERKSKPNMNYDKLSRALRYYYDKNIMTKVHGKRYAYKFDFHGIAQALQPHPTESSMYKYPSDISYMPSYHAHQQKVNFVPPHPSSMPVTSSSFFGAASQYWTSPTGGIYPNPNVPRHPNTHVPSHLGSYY
Conditions: protein: recombinant; tags: N-terminal GST; dsDNA, one strand shown. The method in brief:
(§1)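 Beads coated with glutathione captured GST-fused human transcription factors that had been expressed in yeast, and the factors were then given DNA barcodes and pooled with a tag-only sample. The pools were incubated with 200 nmole of a random double-stranded 16-mer DNA library in Tris/NaCl/DTT/glycerol buffer for 30 min at room temperature, washed, crosslinked with 0.1% formaldehyde and proximity-ligated with BsaI/T4 ligase at 37 °C for 1 h. PCR amplification and Illumina NextSeq500 sequencing came last. Binding signal is each hexamer's read frequency for a factor divided by its frequency for the tag-only sample.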

The next test concerns the target T2, ELK1 (Homo sapiens, UniProt P19419 1-428).
T2 sequence: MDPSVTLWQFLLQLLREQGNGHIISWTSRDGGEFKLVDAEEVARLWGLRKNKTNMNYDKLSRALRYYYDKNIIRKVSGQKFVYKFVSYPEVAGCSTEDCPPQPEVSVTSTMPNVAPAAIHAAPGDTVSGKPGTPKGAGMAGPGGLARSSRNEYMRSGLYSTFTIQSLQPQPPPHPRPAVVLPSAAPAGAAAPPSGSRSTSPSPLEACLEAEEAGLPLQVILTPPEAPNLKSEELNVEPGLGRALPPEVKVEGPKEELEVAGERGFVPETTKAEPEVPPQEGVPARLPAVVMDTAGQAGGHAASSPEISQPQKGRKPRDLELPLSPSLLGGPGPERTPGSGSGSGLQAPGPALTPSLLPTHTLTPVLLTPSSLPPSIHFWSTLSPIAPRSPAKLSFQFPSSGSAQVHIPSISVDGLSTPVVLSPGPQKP
Conditions: protein: recombinant; tags: N-terminal GST; dsDNA, one strand shown. The gist of the method: as §1

The target in a further test is T3, GABPA (Homo sapiens, UniProt Q06546 1-454).
T3 sequence: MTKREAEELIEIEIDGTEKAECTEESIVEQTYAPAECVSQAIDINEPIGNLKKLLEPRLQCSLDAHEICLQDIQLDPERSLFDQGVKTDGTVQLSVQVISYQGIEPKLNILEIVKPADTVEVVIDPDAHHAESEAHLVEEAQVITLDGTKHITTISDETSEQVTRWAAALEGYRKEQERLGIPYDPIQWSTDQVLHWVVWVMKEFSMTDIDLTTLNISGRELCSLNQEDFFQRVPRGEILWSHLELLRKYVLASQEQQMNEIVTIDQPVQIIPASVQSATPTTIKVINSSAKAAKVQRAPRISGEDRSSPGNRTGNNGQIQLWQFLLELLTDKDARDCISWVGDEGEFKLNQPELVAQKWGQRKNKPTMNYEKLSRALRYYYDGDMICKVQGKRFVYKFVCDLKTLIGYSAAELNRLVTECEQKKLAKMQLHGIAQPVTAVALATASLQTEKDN
Conditions: protein: recombinant; tags: N-terminal GST; dsDNA, one strand shown. The gist of the method: as §1

In another test the target is ELF1 (Homo sapiens, UniProt P32519 1-619). Conditions: protein: recombinant; tags: N-terminal GST; dsDNA, one strand shown. The gist of the method:
as §1

For another test, the target named is T4, EHF (Homo sapiens, UniProt Q9NZC4 1-300).
T4 sequence: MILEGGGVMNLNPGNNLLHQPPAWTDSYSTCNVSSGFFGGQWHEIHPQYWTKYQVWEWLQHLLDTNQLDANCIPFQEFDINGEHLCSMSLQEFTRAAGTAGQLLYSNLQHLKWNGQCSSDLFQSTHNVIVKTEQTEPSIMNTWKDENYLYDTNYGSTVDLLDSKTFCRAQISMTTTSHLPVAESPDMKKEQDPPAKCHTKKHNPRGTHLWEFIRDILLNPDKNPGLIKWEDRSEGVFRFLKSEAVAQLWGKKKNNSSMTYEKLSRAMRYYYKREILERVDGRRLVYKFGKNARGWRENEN
Particulars: protein: recombinant; tags: N-terminal GST; dsDNA, one strand shown. The method in brief:
as §1

Another test deals with SPI1 (Homo sapiens, UniProt P17947 1-270). Conditions: protein: recombinant; tags: N-terminal GST; dsDNA, one strand shown. The method in brief: as §1
The next test deals with SPIB (Homo sapiens, UniProt Q01892 1-262). Conditions: protein: recombinant; tags: N-terminal GST; dsDNA, one strand shown. The gist of the method:
as §1

In a further test the target is T5, ELK3 (Homo sapiens, UniProt P41970 1-407).
T5 sequence: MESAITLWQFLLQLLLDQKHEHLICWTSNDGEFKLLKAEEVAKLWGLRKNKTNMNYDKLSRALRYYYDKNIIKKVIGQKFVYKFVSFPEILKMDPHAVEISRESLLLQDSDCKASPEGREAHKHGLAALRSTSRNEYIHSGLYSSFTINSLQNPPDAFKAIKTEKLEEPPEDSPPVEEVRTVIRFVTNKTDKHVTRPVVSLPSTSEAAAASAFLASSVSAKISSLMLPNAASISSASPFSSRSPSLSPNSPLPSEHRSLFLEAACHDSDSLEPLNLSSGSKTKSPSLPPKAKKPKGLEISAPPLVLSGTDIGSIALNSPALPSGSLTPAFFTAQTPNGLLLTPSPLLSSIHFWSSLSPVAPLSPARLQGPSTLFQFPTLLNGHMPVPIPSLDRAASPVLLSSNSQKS
Conditions: protein: recombinant; tags: N-terminal GST; dsDNA, one strand shown. The gist of the method:
as §1

In another test the target is T6, FEV (Homo sapiens, UniProt Q99581 1-238).
T6 sequence: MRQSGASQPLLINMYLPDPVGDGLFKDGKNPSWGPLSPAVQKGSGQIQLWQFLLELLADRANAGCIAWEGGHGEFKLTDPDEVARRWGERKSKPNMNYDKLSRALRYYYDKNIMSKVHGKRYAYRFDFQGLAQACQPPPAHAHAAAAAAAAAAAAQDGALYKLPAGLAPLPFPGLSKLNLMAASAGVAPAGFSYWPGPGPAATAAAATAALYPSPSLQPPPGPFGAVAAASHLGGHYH
Particulars: protein: recombinant; tags: N-terminal GST; dsDNA, one strand shown. The method in brief: as §1

The target of another test is ETV5 (Homo sapiens, UniProt P41161 1-510). Conditions: protein: recombinant; tags: N-terminal GST; dsDNA, one strand shown. The gist of the method:
as §1

For another test, the target named is HSF1 (Homo sapiens, UniProt Q00613 1-529). Particulars: protein: recombinant; tags: N-terminal GST; chain copies: 3; dsDNA, one strand shown. The method in brief: as §1
Chain of HSF1 (Q00613 whole entry): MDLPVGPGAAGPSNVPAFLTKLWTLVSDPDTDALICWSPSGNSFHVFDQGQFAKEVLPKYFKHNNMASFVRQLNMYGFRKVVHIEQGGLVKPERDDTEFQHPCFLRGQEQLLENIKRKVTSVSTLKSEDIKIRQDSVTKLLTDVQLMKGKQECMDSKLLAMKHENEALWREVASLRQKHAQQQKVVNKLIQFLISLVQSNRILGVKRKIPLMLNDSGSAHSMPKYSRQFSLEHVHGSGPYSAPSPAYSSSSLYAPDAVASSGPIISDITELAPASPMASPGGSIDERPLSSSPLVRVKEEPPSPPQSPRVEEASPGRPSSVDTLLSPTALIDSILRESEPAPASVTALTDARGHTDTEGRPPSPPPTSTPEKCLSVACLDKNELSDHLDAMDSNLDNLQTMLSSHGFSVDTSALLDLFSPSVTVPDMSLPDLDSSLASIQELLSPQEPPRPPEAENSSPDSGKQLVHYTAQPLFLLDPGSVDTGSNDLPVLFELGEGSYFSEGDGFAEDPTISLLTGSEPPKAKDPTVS
A further test has as its target T7, SPIC (Homo sapiens, UniProt Q8N5J4 1-248).
T7 sequence: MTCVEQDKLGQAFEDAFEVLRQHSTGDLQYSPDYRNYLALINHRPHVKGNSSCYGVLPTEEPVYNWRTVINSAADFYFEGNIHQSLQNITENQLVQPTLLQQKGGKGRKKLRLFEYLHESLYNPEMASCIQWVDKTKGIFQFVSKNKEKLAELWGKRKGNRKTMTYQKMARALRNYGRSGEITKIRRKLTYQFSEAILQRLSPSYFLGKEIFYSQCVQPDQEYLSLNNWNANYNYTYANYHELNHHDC
Particulars: protein: recombinant; tags: N-terminal GST; dsDNA, one strand shown. The method in brief:
as §1

For a further test, the target named is ELF4 (Homo sapiens, UniProt Q99607 1-663). Conditions: protein: recombinant; tags: N-terminal GST; dsDNA, one strand shown. The method in brief: as §1
Chain of ELF4 (Q99607 whole entry): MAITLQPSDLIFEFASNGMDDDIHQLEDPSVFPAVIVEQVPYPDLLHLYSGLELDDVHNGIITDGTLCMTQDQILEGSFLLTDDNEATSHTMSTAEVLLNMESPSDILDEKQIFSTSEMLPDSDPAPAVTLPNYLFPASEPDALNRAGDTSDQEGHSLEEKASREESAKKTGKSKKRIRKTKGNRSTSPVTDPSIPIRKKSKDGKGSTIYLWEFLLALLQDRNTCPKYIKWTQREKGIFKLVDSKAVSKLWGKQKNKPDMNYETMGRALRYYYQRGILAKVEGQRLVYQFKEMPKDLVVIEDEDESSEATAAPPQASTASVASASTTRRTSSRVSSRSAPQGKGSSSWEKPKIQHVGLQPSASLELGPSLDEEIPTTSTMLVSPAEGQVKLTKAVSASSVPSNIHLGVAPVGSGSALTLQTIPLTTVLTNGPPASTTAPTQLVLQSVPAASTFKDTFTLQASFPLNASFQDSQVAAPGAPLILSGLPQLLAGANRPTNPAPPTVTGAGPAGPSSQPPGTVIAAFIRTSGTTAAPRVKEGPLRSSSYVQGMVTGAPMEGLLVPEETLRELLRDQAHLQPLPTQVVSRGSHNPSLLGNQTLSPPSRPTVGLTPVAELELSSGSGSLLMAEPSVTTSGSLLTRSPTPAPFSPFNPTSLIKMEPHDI
The target in another test is T8, ELK4 (Homo sapiens, UniProt P28324-2 1-405).
T8 sequence: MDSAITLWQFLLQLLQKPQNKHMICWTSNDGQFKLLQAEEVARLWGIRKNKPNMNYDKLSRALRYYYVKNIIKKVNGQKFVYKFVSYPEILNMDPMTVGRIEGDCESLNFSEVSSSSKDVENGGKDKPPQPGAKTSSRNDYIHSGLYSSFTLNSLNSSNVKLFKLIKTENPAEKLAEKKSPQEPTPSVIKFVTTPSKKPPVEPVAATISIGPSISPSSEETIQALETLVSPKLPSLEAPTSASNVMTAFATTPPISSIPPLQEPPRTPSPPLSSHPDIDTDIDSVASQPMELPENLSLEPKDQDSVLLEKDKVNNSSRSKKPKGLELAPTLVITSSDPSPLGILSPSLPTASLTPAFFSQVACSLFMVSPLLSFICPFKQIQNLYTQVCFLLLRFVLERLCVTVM
Conditions: protein: recombinant; tags: N-terminal GST; dsDNA, one strand shown. The method in brief: as §1

A further test addresses T9, ELF3 (Homo sapiens, UniProt P78545 1-371).
T9 sequence: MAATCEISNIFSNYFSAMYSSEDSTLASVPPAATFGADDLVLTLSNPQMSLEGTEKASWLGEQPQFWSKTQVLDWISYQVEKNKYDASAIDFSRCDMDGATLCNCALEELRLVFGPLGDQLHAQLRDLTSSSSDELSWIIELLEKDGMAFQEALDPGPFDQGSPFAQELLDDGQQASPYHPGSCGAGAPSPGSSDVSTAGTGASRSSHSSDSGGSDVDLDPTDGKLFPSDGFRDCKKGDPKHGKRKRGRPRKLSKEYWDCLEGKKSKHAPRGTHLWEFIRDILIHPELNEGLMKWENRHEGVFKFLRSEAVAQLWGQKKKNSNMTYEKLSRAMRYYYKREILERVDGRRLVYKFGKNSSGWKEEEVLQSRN
Conditions: protein: recombinant; tags: N-terminal GST; dsDNA, one strand shown. The method in brief:
as §1

In another test the target is CRX (Homo sapiens, UniProt O43186 1-299). Conditions: protein: recombinant; tags: N-terminal GST; dsDNA, one strand shown. The method in brief:
as §1

For the next test, the target named is ETV1 (Homo sapiens, UniProt P50549 1-477). Particulars: protein: recombinant; tags: N-terminal GST; dsDNA, one strand shown. The method in brief: as §1
Chain of ETV1 (P50549 whole entry): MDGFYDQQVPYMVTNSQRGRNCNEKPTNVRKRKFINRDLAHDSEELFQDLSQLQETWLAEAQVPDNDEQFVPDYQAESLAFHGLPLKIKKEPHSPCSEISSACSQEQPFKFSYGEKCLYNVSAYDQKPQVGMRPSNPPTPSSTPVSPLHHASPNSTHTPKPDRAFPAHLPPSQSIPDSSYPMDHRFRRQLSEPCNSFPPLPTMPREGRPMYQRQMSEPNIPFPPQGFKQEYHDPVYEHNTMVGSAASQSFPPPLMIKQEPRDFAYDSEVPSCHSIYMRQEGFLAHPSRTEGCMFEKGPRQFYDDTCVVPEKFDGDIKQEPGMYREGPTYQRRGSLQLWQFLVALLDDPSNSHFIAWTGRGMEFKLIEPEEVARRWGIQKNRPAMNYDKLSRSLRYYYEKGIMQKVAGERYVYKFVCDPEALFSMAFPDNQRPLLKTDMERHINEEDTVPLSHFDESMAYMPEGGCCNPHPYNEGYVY

Chain of SPIB (Q01892 whole entry): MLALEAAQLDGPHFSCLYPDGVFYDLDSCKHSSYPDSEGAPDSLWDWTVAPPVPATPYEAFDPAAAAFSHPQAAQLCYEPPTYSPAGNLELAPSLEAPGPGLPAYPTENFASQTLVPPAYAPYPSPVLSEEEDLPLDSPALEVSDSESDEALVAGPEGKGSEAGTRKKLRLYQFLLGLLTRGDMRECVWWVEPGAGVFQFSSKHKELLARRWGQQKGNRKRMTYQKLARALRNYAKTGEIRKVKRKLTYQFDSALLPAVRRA
Chain of ELF1 (P32519 whole entry): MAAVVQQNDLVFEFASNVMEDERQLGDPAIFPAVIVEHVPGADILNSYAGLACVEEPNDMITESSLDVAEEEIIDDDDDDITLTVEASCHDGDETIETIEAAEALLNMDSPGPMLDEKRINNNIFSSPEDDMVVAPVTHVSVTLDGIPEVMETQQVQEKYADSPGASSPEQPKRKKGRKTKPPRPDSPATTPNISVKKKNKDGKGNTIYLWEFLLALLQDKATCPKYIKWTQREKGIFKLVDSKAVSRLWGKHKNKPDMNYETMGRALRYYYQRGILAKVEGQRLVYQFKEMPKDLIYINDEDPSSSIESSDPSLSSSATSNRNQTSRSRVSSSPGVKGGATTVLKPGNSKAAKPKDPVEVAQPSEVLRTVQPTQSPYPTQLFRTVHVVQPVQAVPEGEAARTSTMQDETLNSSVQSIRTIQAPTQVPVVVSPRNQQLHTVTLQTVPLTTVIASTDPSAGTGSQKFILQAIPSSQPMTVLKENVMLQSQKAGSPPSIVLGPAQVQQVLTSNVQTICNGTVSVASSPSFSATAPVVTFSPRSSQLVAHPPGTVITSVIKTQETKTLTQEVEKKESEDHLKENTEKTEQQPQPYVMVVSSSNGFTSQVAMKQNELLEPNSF
Chain of ETV5 (P41161 whole entry): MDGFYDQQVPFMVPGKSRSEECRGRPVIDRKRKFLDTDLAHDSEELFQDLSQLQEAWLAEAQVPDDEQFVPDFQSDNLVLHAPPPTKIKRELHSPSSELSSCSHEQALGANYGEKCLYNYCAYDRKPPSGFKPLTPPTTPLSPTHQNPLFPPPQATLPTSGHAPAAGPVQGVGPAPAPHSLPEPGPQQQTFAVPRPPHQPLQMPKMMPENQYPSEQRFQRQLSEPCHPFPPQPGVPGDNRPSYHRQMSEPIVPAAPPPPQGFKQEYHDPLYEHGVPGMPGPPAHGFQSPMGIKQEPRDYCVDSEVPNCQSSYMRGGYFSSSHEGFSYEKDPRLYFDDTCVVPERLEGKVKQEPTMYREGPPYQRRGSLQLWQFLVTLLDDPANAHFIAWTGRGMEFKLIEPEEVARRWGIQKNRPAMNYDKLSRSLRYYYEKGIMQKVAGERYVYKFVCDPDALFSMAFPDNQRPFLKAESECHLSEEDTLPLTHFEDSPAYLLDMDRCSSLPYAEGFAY
Chain of CRX (O43186 whole entry): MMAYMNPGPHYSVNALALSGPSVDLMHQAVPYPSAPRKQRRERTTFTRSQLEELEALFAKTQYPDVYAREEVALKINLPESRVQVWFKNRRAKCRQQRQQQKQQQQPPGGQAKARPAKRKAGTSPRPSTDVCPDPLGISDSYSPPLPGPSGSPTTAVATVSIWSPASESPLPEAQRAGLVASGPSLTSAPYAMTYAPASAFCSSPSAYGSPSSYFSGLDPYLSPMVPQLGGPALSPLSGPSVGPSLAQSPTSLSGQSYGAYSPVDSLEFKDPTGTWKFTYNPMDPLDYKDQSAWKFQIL

For the sequence TAAAGC, the binding signal is 1.03 fold enrichment (6-mer frequency, TF over GST control) with FLI1; 1.12 fold enrichment (6-mer frequency, TF over GST control) with ELK1; 1.11 fold enrichment (6-mer frequency, TF over GST control) with GABPA; 1.05 fold enrichment (6-mer frequency, TF over GST control) with ELF1; 1.02 fold enrichment (6-mer frequency, TF over GST control) with EHF; 1.05 fold enrichment (6-mer frequency, TF over GST control) with SPI1. Moreover, the binding signal with SPIB is 1.06 fold enrichment (6-mer frequency, TF over GST control); with ELK3 it was 1.09 fold enrichment (6-mer frequency, TF over GST control); in the test with FEV, 1.04 fold enrichment (6-mer frequency, TF over GST control); in the test with ETV5, 1.09 fold enrichment (6-mer frequency, TF over GST control); with HSF1, 1.33 fold enrichment (6-mer frequency, TF over GST control); with SPIC, 1.1 fold enrichment (6-mer frequency, TF over GST control). Besides, the binding signal with ELF4 is 1.05 fold enrichment (6-mer frequency, TF over GST control); with ELK4, 1.1 fold enrichment (6-mer frequency, TF over GST control); in the test with ELF3, 1.06 fold enrichment (6-mer frequency, TF over GST control); in the test with CRX, 1.87 fold enrichment (6-mer frequency, TF over GST control); in the test with ETV1 it was 1.08 fold enrichment (6-mer frequency, TF over GST control).
